Out of some 360,000 compounds screened, about 17,000 (4.7%) were called active. Roughly 5% stayed inconclusive and do not appear here. This is one part of a sample in which actives are shown more often than they occur. Values without a mark were called inactive. Rule as the data show it: active = activity change below about -50%; inconclusive = mostly about -30% to -49%; inactive = weaker than that.
Assay: qHTS for Inhibitors of Inflammasome Signaling: IL-1-beta AlphaLISA Primary Screen
Details: THP-1 LPS/ATP IL-1B secretion, 16 h; at 57.5 µM, stronger effect = lower value
From the text: Inflammasomes are a set of intracellular multi-protein complexes that enable autocatalytic activation of inflammatory caspases and drive the innate immune response to counter harmful agents. […] A qHTS assay, based on AlphaLISA technology, was developed to screen the Molecular Libraries Small Molecule Repository (MLSMR) to look for novel inflammasome inhibitors. The assay detects IL-1B using AlphaLISA anti-IL-1B acceptor and donor beads. A decreased emission signal, indicating reduced IL-1B secretion, is the desired outcome for this assay. NIH Chemical Genomics Center [NCGC] NIH Molecular Libraries Probe Centers Network [MLPCN] MLPCN Grant: MH095513 Assay Provider: Shyam Biswal Ph.D., Johns Hopkins University Immunity. 2012 Jul 27;37(1):85-95. PMID: 22819042 [2] Curr Pharm Des. 2012;18(16):2320-8. PMID: 22390695
Three microliters containing 3000 THP-1 cells were dispensed into the wells of solid, white, tissue culture treated Greiner 1,536-well plates. Library compounds and positive control, Glyburide, were pin-transferred (23 nL) by a Kalypsys pin-tool equipped with a 1,536-pin array, resulting in final compound concentration ranges of 2.5 nM to 57.5 uM. After 1 hr of cell culture incubation (37 °C, 5% CO2), 1 microL of 1 microg/mL lipopolysaccharide (250 ng/mL, final) and 5 mM ATP (1.25 mM, final) were added to stimulate the cells. After 16 hr of cell culture incubation with the compounds, 1.5 uL of anti-IL-1B acceptor beads (6 ug/mL, final) and biotinylated antibody (0.6 nM, final) were added to the plate, followed by a 1 hr incubation at ambient temperature. To detect the secreted IL-1B, 1.5 uL of AlphaLISA SA-Donor beads (24 ug/mL, final) were added, followed by 30 min of incubation in the dark at ambient temperature. The AlphaLISA signal was read by a PerkinElmer EnVision plate reader with an ultrasensitive luminescence detector and 1536 Plate HTS AlphaScreen aperture (excitation of 680nm and emission of 615nm).
% is scaled to controls: 0 for no effect and ±100 for the full control effect.

| Structure (SMILES) | activity change |
| --- | --- |
| CCN1CCN(CCNC(=O)c2ccc3c(c2)NC(=O)/C(=C\c2cccc(Cl)c2)S3)CC1 | 12.3% |
| CCCC/C=C/c1cccc2nncn12 | 0% |
| COc1ccc2sc(-c3ccc(N(C)C)cc3)c(C#CCO)c2c1 | -3.05% |
| CCN(C(=O)CSc1ncn[nH]1)c1cccc2ccccc12 | 19.5% |
| Oc1[nH]c2ccccc2c1N=Nc1c(F)c(F)c(F)c(F)c1F | -7.81% |
| CCN(Cc1ccncc1)C(=S)Nc1ccccc1C | 9.34% |
| O=C(CCC(=O)N1CCN(S(=O)(=O)c2ccc(Cl)cc2)CC1)NCc1cccc(C(F)(F)F)c1 | -52.1% (active) |
| Cn1nccc1NC(=O)Nc1ccc(OC(F)(F)F)cc1 | 1.91% |
| O=S1(=O)CSCS(=O)(=O)C1 | -18.2% |
| O=C(NCc1ccc(F)cc1)c1cc(C2CCCCN2C(=O)C2CCCCC2)on1 (stereo not given) | -0.0267% |
| C[C@H]1CN([C@@H](C)CO)C(=O)c2cc(Br)cnc2O[C@H]1CN(C)S(=O)(=O)c1cccs1 | -17.5% |
| O=C(NCCc1ccc(Cl)cc1)c1cccc(N2CCCC2=O)c1 | -5.88% |
| CN(Cc1nc2ccccc2c(=O)[nH]1)Cc1cc(=O)oc2ccc3ccccc3c12 | 0.506% |
| CCCCCCCCCCCCN1C(=O)CSC1c1cccnc1 (stereo not given) | -56.2% (active) |
| Cc1nn(C)c(Cl)c1CN1CCC(n2nccc2NC(=O)C2CCCC2)CC1 | 22.9% |
| Cc1cccc(OP(=O)(Nc2c(C)n(C)n(-c3ccccc3)c2=O)Oc2cccc(C)c2)c1 | -27.9% |
| COc1ccc(S(=O)(=O)N(C)CC(=O)NCCCN2CCOCC2)cc1Cl | 25.8% |
| C/C(=N\Nc1ncc(Cl)cc1Cl)c1ccc(S(=O)(=O)NCc2ccco2)cc1 | -9.03% |
| Cc1c(C(=O)N2CCCc3ccccc32)oc2ccccc12 | 3.03% |
| O=c1[nH]c2ccccc2n1C1CCN(CCOc2ccccc2)CC1 | -51.9% (active) |

| Structure (SMILES) | activity change |
| --- | --- |
| CC1=CC(=NNS(=O)(=O)c2ccc([N+](=O)[O-])cc2)CC(C)(C)C1 | 8.3% |
| CCC/C(C)=N\Nc1nc2c(c(=O)n(C)c(=O)n2C)n1C | 6.47% |
| CC(C)S(=O)(=O)c1csc(NC(=O)Nc2ccc(Cl)cc2)c1Cl | -95.1% (active) |
| Clc1ccc(-c2cccc3nccn23)cc1 | 34.4% |
| O=C(/C=C/c1cccs1)c1cc(Cl)ccc1OC(=O)N1CCOCC1 | -111% (active) |
| CCOC(=O)C1=C(O)/C(=C/c2cc(C)n(-c3ccccc3)c2C)N=C1C | -9.27% |
| CC(=O)N1CCN(CC(=O)Nc2ccc(SC(F)F)cc2)CC1 | 8.74% |
| CCOc1ccccc1NC(=S)C(=C([O-])c1ccc2c(c1)OCCO2)[n+]1ccc(CC)cc1 | 3.49% |
| Cc1ccc(Nc2nc(CSc3nnc(-c4ccncc4)n3-c3ccccc3C)cs2)cc1 | -74.1% (active) |
| COc1ccc(Cc2nnc(N/N=C/c3ccccc3O)[nH]c2=O)cc1OC | -100% (active) |
| O=C(NCc1cccnc1)c1cc(C2CCCCN2C(=O)CCc2ccccc2)on1 (stereo not given) | 19.3% |
| CCCN(C(=O)COC(=O)CNS(=O)(=O)c1ccc(NC(C)=O)cc1)C1CCS(=O)(=O)C1 (stereo not given) | 14.5% |
| CCCSC(=S)NC1CCS(=O)(=O)C1 (stereo not given) | -105% (active) |
| CN(CC(=O)NCc1ccncc1)S(=O)(=O)c1ccc(Br)cc1 | 11.2% |
| O=C(c1ccc(Cl)c([N+](=O)[O-])c1)N1CCN(c2ccccc2)CC1 | -26.9% |
| COc1cc(NC(=O)c2cc(-c3ccc(F)cc3OC(C)C)n[nH]2)cc(OC)c1OC | -6.74% |
| O=C(Nc1cccnc1)c1cc([N+](=O)[O-])ccc1Cl | 0% |
| CCCCCCCCOC1OC(CO)C(O)C(O)C1NC(C)=O (stereo not given) | 48.8% |
| CCn1c(C)cc(=O)cc1-c1ccc(Cl)cc1 | 12.5% |
| CC(=O)OC[C@@H]1CN(Cc2ccccc2)C[C@H](n2cnc3c(NCc4ccco4)ncnc32)O1 | 16.4% |

| Structure (SMILES) | activity change |
| --- | --- |
| CCn1cc(CN2CCC(n3nccc3NC(=O)CCCc3ccccc3)CC2)c(C)n1 | 40% |
| CC(=O)OCc1cc(=O)n(C)c(=O)n1C | 18.2% |
| CC1=C(C(=O)N(C(C)C)C(C)C)CC(CC(=O)NCCCCc2ccccc2)C(=O)N1CCC1=CCCCC1 (stereo not given) | -59% (active) |
| CC(=O)Nc1cccc(OCC(=O)/C=C2\N(C)c3ccccc3C2(C)C)c1 | -82% (active) |
| Cc1ccc2nc(SCC(=O)NC3CCCC3)[nH]c2c1 | -11.8% |
| CC1CC(C)CN(CCOc2cccc3ccccc23)C1 (stereo not given) | -68.4% (active) |
| CS(=O)(=O)N1CCCCC1c1cc(C(=O)NCc2ccccc2)no1 (stereo not given) | -18.8% |
| O=C1OCCC1=COCCCCOC=C1CCOC1=O | 2.81% |
| CCNC(=S)Nc1ccc(OC(F)(F)F)cc1 | -1.65% |
| CC(CC(=O)C1C(C)C=CCC1(C)C)NNC(N)=O (stereo not given) | 2.93% |
| NC(N)=N/N=C/c1ccc(OCc2ccc(Cl)cc2Cl)cc1 | -97.9% (active) |
| Cc1ccc(S(=O)(=O)CCC(=O)OCC(=O)N(C)Cc2ccccc2)cc1 | 8.91% |
| CC(C)NC(=O)N1Cc2cc(C(=O)NCC(F)(F)F)nc(-c3cccc(-c4cc5ccccc5o4)c3)c2[C@@H]1CCO | -22.8% |
| O=C(/C=C/c1ccc(F)cc1)NC(=S)NNC(=O)c1cccnc1 | 20.7% |
| CCOC(=O)c1ccc(CS(=O)c2ccc(Cl)cc2)o1 (stereo not given) | -4.53% |
| CCC(C)CN1C(=O)CSCC1(C)C(=O)NCc1ccccc1 (stereo not given) | -5.63% |
| Nc1cc(=O)c2[nH]cnc2[nH]1 | 17.6% |
| CCOC(=O)C1=C(CCc2ccccc2)NC(=O)NC1c1ccc2ccccc2c1 (stereo not given) | -52.7% (active) |
| c1ccc(CNc2ncnc3[nH]ncc23)cc1 | 31.4% |
| Cc1ccc(-c2cc(C(=O)NC3CCN(Cc4ccccc4)CC3)c3ccccc3n2)cc1 | -4.22% |

Source: PubChem BioAssay AID743279 (National Center for Advancing Translational Sciences (NCATS), 2014)
